# AID504770 = growth inhibitors of E. coli YBA685 in a screen for V. cholerae RctB (chromosome II replication) inhibitors; E. coli YBA685 rctB-dependent plasmid, OD600 growth, 3 h; stronger effect = lower value; z-score (no concentration beside the values); actives 0.27% (n = 130,000); AID 504770; in the data active = z-score below about -2, passing the limit was not always enough
# Mtb MbtI inh = blocks the Mycobacterium tuberculosis siderophore enzyme MbtI | P9WFX0 | purified MbtI enzyme, fluorescence intensity read-out | inhibition, % (no concentration beside the values) | actives 0.89% (n = 100,000) | AID 493033; in the data active = inhibition mostly above about 56%, no sharp cut-off; inactive = mostly below about 77%
# Mtb MenB inh = blocks the Mycobacterium tuberculosis MenB enzyme. inhibition, % (test concentration not listed). actives 0.43% (n = 100,000). MenB enzyme assay, absorbance read-out. AID 540299; in the data active = inhibition above about 21%, passing the limit was not always enough
# Polio RdRp inh = inhibitors of poliovirus RNA polymerase binding and polymerization; actives 0.66% (n = 150,000); % elongation, % (compound at 16.7 µg/mL); P03300; poliovirus polymerase elongation, fluorescence polarization; stronger effect = lower value; in the data active = % elongation below about 90%
# Target sequence (P03300 1749-2209 limits assumed): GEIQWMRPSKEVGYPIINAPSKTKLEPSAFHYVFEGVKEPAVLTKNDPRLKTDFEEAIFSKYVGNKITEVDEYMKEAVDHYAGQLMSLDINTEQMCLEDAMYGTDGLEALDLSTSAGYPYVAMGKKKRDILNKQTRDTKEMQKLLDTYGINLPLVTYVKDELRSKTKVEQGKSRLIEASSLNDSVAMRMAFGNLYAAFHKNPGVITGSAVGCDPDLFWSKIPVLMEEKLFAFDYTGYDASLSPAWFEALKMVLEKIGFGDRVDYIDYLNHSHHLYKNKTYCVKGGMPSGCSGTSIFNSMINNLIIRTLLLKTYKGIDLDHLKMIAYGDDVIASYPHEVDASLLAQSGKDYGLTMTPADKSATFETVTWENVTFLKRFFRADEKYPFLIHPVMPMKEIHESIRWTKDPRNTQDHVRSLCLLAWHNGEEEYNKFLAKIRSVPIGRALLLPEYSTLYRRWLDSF
# * marks the source's active call; other numbers are inactive results; nt = no result given; ! = not confirmed by another sample. Rows were chosen to be rich in hits. Some 1.4% of all compounds tested hit in one or more screens of this group.
SMILES,AID504770,Mtb MbtI inh,Mtb MenB inh,Polio RdRp inh
Cc1ccccc1N1CC(c2nnc(NC(=O)c3ccco3)s2)CC1=O (stereo unspecified),nt,nt,nt,82*
COC(=O)c1ccc(C(=O)OC)cc1,0.3,nt,-14,105
CCOC(=O)C1=C(C)NNC(=Nc2cccc(C)c2C)S1,0.6,86*,-21,80*
CCC(C)(C)NC(=O)c1cc(Cl)ccc1OC,-0.5,-14,-23,100
Cc1cc(Br)ccc1NC(=O)c1sc2nc3n(c(=O)c2c1C)CCCC3,nt,nt,nt,110
CC(C)(C)n1nc2c(c1NC(=O)COc1ccccc1)CSC2,0.1,nt,nt,nt
Cc1cc(C(=O)O/N=C(\N)c2ccccc2)nn1C(C)(C)C,-0.9,-5,1,100
S=c1[nH]nc(C2COc3ccccc3O2)o1 (stereo unspecified),-0.65,73*!,-121,98
CC(=O)Oc1c(O)ccc2c(C)cc(=O)oc12,-0.6,-1,-6,102
CCCCS(=O)(=O)CC(O)CSc1nc(-c2ccc(C)cc2)cc(-c2ccccc2)c1C#N (stereo unspecified),nt,nt,nt,81*
COc1ccc(-c2cn3c(n2)sc2cc(C(=O)NCCCN4CCCCC4)ccc23)cc1,nt,nt,nt,90*
CCOc1ccccc1C(=O)Nc1ccccc1,-0.9,-6,-9,102
c1ccc2c(c1)CCN2Cc1csc2c1CCCC2,1,0,-16,102
COc1ccc2c(c1)Cc1sc(NC(=O)c3cccc(F)c3)nc1-2,nt,nt,nt,90
Cc1cc(=O)[nH]c(SCC(=O)c2ccc3c(c2)NC(=O)CO3)n1,-0.35,29,16,103
O=C1C=CC(=NS(=O)(=O)c2ccc(F)cc2)C=C1,-1.7,98*,21,100
COc1ccc([C@H]2[C@@H](C(=O)O)c3ccccc3C(=O)N2Cc2ccc3c(c2)OCO3)cc1,0,4,6,38*
CC(C)P(=O)(c1cccc(C(=O)O)c1)C(C)C,0.55,nt,23*,102
O=C(c1ccco1)N1CCN(C(=O)c2ccco2)CC1,2.2,-6,-36,104
Cc1cc(C)nc(NNC(=S)NCc2ccc3c(c2)OCO3)n1,-0.5,75*,-16,98
COc1cc2nc(C)n(C(=S)S)c2cc1OC,0.6,10,-25,78*
Cc1ccc(Cl)cc1NC(=O)c1oc2c(c1C)-c1[nH]ncc1CC2,nt,nt,nt,78*
O=C(Nc1cccc(Cl)c1)c1c(NC(=O)C(F)(F)F)sc2c1CCCC2,nt,nt,nt,79*
CCOC(=O)c1cccc(C(=O)Nc2ccc(Cl)cn2)n1,-0.55,nt,nt,nt
Nc1nc2c(s1)CCc1c-2cnn1-c1ccccc1,-0.65,nt,3,42*
SMILES,AID504770,Mtb MbtI inh,Mtb MenB inh,Polio RdRp inh
CCC(C)(C)C1CCC(=O)C(C2(O)C(=O)N(C)c3ccccc32)C1 (stereo unspecified),-0.3,-5,-22,101
COc1cc(CN2CCc3nc(N4CCN(c5ccccn5)CC4)ncc3C2)cc(OC)c1OC,nt,nt,nt,102
O=C(O)c1ccc2nc(-c3cc4cccc(O)c4oc3=O)[nH]c2c1,nt,nt,nt,79*
COc1ccc(C2N(C)c3ccccc3N2C)cc1,0.6,114,4,102
CCOc1ccccc1NC(=O)C1CCCN(S(=O)(=O)c2c(C)[nH]c(=O)[nH]c2=O)C1 (stereo unspecified),nt,nt,nt,102
COc1ccc(S(=O)(=O)N2CCn3c(nc4ccccc43)C2)cc1OC,0.15,-6,5,101
CCN(CC)P1(=S)N(c2ccccc2)N=C2C=C(C)c3ccccc3N21 (stereo unspecified),0.7,91,-63,68*
COc1ccc(NS(=O)(=O)c2ccc(N3C(=O)CC4(CCCC4)C3=O)c(Cl)c2)c(OC)c1,-1,-7,-8,107
CCC(C)[C@@H](CO[C@@H](Cc1ccccc1)C(=O)N[C@@H](CCS(C)(=O)=O)C(=O)OC(C)C)NC[C@@H](N)CS (stereo partly specified),nt,67*,-13,103
COc1ccc(CN(Cc2nc3ccccc3c(=O)[nH]2)C(=O)Nc2ccccc2)cc1,-0.4,0,-10,103
CCN1CCCC1CNCc1cccc(OC)c1OC (stereo unspecified),-0.25,1,38*,103
NC(=O)C1=C(N)SC2C(=O)N(c3ccc4ccccc4c3)C(=O)C2C1c1ccccc1O (stereo unspecified),0.3,-1,-23,109
COc1cccc(Oc2ccc(C(F)(F)F)cc2Nc2nc3ccccc3o2)c1,0,-36,-109,81*
CCOC(=O)c1c(N2C(=O)C=CC2=O)sc(C)c1-c1ccccc1,-0.45,77*,-14,108
O=C(CSc1ncc(C(F)(F)F)cc1Cl)N1CCNC1=O,1.2,58*,3,104
O=C(CSc1nc2ccccc2s1)NNc1ncnc2c1cnn2Cc1ccccc1,1.7,56*,6,100
Cc1nnc(SCC(=O)Nc2ccccc2)n1N,-0.8,nt,nt,nt
O=C1CCC(=O)N1c1ccc2c(c1)oc1ccccc12,0.3,nt,-17,108
Nc1cccc(Cl)c1O,-0.15,57*,-7,101
Cn1nc(C(=O)N2CCN(c3ccc(Cl)cc3)CC2)c2c1-c1ccccc1SC2,nt,nt,nt,110
COC(=O)C1=C(C)Nc2ccccc2S1,1.2,58*,-11,107
COC(=O)c1cc(=O)[nH]c(=S)[nH]1,0.8,88*,-29,81*
Cc1ccc(CC(=S)N2CCOCC2)cc1,-0.25,69*,2,96
CN1C(=O)c2ccccc2C(C(=O)O)C1c1cccs1 (stereo unspecified),0.45,4,14,100
CCCC(=O)NCCc1cc2c(OC)ccc(OC)c2[nH]c1=O,-0.8,nt,nt,nt
SMILES,AID504770,Mtb MbtI inh,Mtb MenB inh,Polio RdRp inh
Cc1ccc(OCc2ccccc2C(=O)Nc2nccs2)cc1,0.25,nt,-11,96
C#CCSc1n[nH]c(-c2ccccc2)n1,0.6,83*,-14,102
CCN1CCN(C(c2cccnc2)c2ccc3cccnc3c2O)CC1 (stereo unspecified),1.2,89*,-45,87*
COc1cccc(C(O)C(F)(F)F)c1 (stereo unspecified),0.8,8,29*,100
Cc1cc(Cl)cc(C)c1OCC1COS(=O)O1 (stereo unspecified),0.15,-4,-6,82*
O=C(O)c1cc(-c2ccccc2)nc2ccccc12,-0.65,nt,1,102
CCN(CC)CCNC(=O)c1ccc2c(c1)sc1nc(-c3ccc(F)cc3)cn12,nt,nt,nt,89*
NNC(=O)CSc1c(-c2cccs2)[nH]c2ccccc12,0.1,-19,38*,99
CC(=O)Nc1sc2c(c1-c1nsc(=O)o1)CCCC2,-0.8,nt,-30,82*
CN(C)S(=O)(=O)c1ccc(/C(O)=C2\C(=O)C(=O)N(Cc3cccnc3)C2c2cccnc2)cc1 (stereo unspecified),1.2,2,34*,102
O=C(O)CCC(=O)Nc1cccc2ccccc12,-0.95,nt,nt,nt
S=c1nc(Cc2ccccc2)[nH][nH]1,-0.35,nt,19,96
O=C(c1cccs1)c1no[n+]([O-])c1C(=O)c1cccs1,-6.5*,60,-16,95
O=C(CCC(=O)c1ccc(Cl)cc1)OC1CCCCC1=O (stereo unspecified),-0.1,-12,-14,66*
O=C(Nc1scc(-c2cccs2)c1C(=O)O)c1cccs1,-1,nt,-21,100
Nc1cc2ccccc2cc1C(=O)O,-0.45,6,-15,52*
Cc1ccc(-c2c(CN3CCN(c4cccc(C(F)(F)F)c4)CC3)csc2C)cc1,nt,nt,nt,89*
O=C(NCc1ccccc1)N1CCN(C(c2ccc(F)cc2)c2ccc(F)cc2)CC1,-2.9*,-8,-12,103
O=C(OCC(=O)C12CC3CC(CC(C3)C1)C2)C1=COCCO1,0.15,5,-3,101

# Bioassay records deposited in PubChem BioAssay by ICCB-Longwood Screening Facility, Harvard Medical School.
